Bioassay records as filed in PubChem BioAssay.
The sample as a whole holds a higher share of hits than the screen did.
PD-1 reverse act: activators reversing PD-1 mediated T-cell inhibition | primary human CD4 T cells, PD-L1 beads, CellTiter-Glo 96 h | activation, % (concentration not given with the values) | 29,000 tested, under 10 active; call rule not given here
ROS inducer: inducers of reactive oxygen species in cancer cells. U2OS ROS induction, H2DCF-DA fluorescence. 46,000 tested, 2% active. AID 624156. ROS induction (% of piperlongumine), % at 10 µM; in the data active means ROS induction above about 79%, passing the limit was not always enough
NOMO-1 viab: STK33 inhibitor candidate reducing NOMO-1 cell viability. 37,000 tested, 7.5% active. inhibition, % (no concentration beside the values). NOMO-1 AML viability, CellTiter-Glo luminescence, 72 h; in the data active means inhibition above about 80%
Hits are given with their value; n = inactive; u = inconclusive; x = not tested or not shown.

SMILES	PD-1 reverse act	ROS inducer	NOMO-1 viab
C[C@@H]1CN([C@H](C)CO)C(=O)c2cc(NC(=O)Cc3cn(C)c4ccccc34)ccc2O[C@@H]1CN(C)Cc1ccc(Cl)c(Cl)c1	n	n	112
Nc1nc(SCc2nc(-c3ccccc3)no2)[nH]c(=O)c1-c1ccccc1	n	106	n
C[C@H]1CN([C@@H](C)CO)C(=O)Cc2cc(NC(=O)CCCN(C)C)ccc2O[C@H]1CN(C)Cc1ccc(Oc2ccccc2)cc1	x	u	n
COc1ccc(/C=C/C(=O)NC(C)(C)C)cc1	n	u	n
O=C1NC(=Nc2cccc3ccccc23)SC1(CO)CO	x	n	x
C[C@@H]1CN([C@@H](C)CO)C(=O)c2cc(NC(=O)Nc3ccccc3)ccc2O[C@@H]1CN(C)Cc1ccc(Oc2ccccc2)cc1	n	n	117
COc1ccc(S(=O)(=O)N(C)C[C@@H]2Oc3ccc(NC(=O)Nc4ccc(C(F)(F)F)cc4)cc3CC(=O)N([C@H](C)CO)C[C@H]2C)cc1	x	n	n
Cc1ccc2nc(C(F)(F)F)[nH]c2c1	x	n	x
Cc1ccc(S(=O)(=O)Nc2ccc3c(c2)C(=O)N([C@H](C)CO)C[C@H](C)[C@H](CN(C)S(=O)(=O)c2ccc(C)cc2)OCCCC[C@@H](C)O3)cc1	n	n	95
C[C@@H]1CN([C@H](C)CO)C(=O)c2cccc(NC(=O)Nc3ccccc3)c2O[C@H]1CN(C)Cc1ccc(C(F)(F)F)cc1	x	n	91
C[C@H]1CN([C@@H](C)CO)C(=O)c2cc(NC(=O)C3CCCCC3)ccc2O[C@@H]1CN(C)Cc1ccncc1	n	n	n
Cc1ccc(Cn2nnc3c(=O)n(CC(N)=O)cnc32)cc1	x	n	x
CCC(C)NC(=O)COc1ccc(C(C)(C)c2ccccc2)cc1 (centres undefined)	x	n	x
COc1cc(/C=C/C(=O)OC2CC3CCC2(C)C3(C)C)ccc1O (centres undefined)	n	u	104
C[C@H]1CN([C@@H](C)CO)C(=O)c2cc(NC(=O)Nc3cccc4ccccc34)ccc2O[C@H]1CN(C)Cc1ccc(-c2ccccc2)cc1	n	n	n
CCS(=O)(=O)CCSc1nc(-c2ccccc2)cc(-c2ccccc2)c1C#N	x	98	x
C[C@@H]1CN([C@H](C)CO)C(=O)c2cc(NC(=O)Nc3cccc4ccccc34)ccc2O[C@H]1CN(C)Cc1ccc(-c2ccccc2)cc1	n	n	118
O=C(NCCc1ccccn1)c1ccc2nccnc2c1	x	n	x
COc1ccc(NC(=O)Nc2ccc3c(c2)CC(=O)N([C@H](C)CO)C[C@@H](C)[C@H](CN(C)Cc2ccc(Cl)c(Cl)c2)O3)cc1	x	n	85
CC(C)c1ccc(C2C(C#N)=C(N)C(C#N)(C#N)C3=CCN(C)CC32)cc1 (centres undefined)	n	n	105
O=C(/C=C/c1ccccc1)Nc1cccnc1Oc1ccc(F)cc1	x	n	x
CC/C=C\C[C@@H]1C(=O)C=C[C@@H]1CCCCCCCC(=O)O	n	n	116.8
CCOc1ccc(/C=C2\SC(=Nc3cccc(C)c3C)NC2=O)cc1	x	n	x
C=C1CC[C@@H]2[C@](C)(CO)[C@H](O)CC[C@@]2(C)[C@@H]1CC(O)C1=CCOC1=O (some centres undefined)	n	n	106
O=C(Nc1ccccc1)OCC#Cc1ccc(-c2ccccn2)s1	x	n	x
SMILES	PD-1 reverse act	ROS inducer	NOMO-1 viab
CC(C)NC(=O)N(C)C[C@H]1Oc2c(NC(=O)Nc3ccc(C(F)(F)F)cc3)cccc2C(=O)N([C@H](C)CO)C[C@H]1C	n	n	115
CCN(Cc1ccccc1)C(=O)CSc1nc2ccccc2c2nc3ccccc3n12	x	n	x
C[C@H](CO)N1C[C@H](C)[C@H](CN(C)Cc2ccc(C(=O)O)cc2)Oc2c(NC(=O)Nc3ccc(F)cc3)cccc2C1=O	n	n	n
C[C@@H]1CCCCO[C@H](CN(C)Cc2ccc(C(F)(F)F)cc2)[C@@H](C)CN([C@H](C)CO)C(=O)c2cc(NC(=O)Nc3ccc(F)cc3)ccc2O1	n	n	100.2
Cc1ccc(C(=O)c2oc3ccccc3c2NC(=O)c2cc3ccccc3oc2=O)cc1F	n	n	112
C[C@H]1CN([C@@H](C)CO)C(=O)Cc2cc(NC(=O)C3CCCCC3)ccc2O[C@@H]1CN(C)Cc1ccc2c(c1)OCO2	x	n	n
CNc1nc2ccccc2n2c(C)nnc12	x	n	x
Cc1ccc(S(=O)(=O)NCCc2nnc3ccc(SCC(=O)N4CCCC4)nn23)cc1	x	n	x
COc1ccc(S(=O)(=O)N(C)C[C@H]2OCCCC[C@@H](C)Oc3ccc(NS(=O)(=O)c4cccs4)cc3C(=O)N([C@H](C)CO)C[C@@H]2C)cc1	x	n	n
COc1ccc(NC(=O)NC2c3ccccc3Oc3ccccc32)cc1OC	x	n	x
Cc1ccc(NC(=O)C2CCCN(S(=O)(=O)c3ccc4nc(-c5ccccc5)[nH]c4c3)C2)cc1 (centres undefined)	x	n	x
COc1ccc(NC(=O)N(C)C[C@H]2Oc3c(NC(=O)Nc4ccc(C(F)(F)F)cc4)cccc3C(=O)N([C@@H](C)CO)C[C@@H]2C)cc1	x	n	n
C=CCNC(=O)[C@@H]1[C@H]2C(=O)O[C@H](c3ccccc3)[C@H](c3ccccc3)N2[C@H](c2ccc(OCCO)cc2)[C@@]12C(=O)Nc1ccc(C#CC3(O)CCCCCC3)cc12	x	85	x
COC(=O)c1ccc(NC(=O)CN(c2ccc(Cl)cc2C)S(C)(=O)=O)cc1	n	n	n
Nc1c(S(=O)(=O)c2ccccc2)sc2nc(-c3cccs3)cc(C(F)(F)F)c12	x	n	x
O=S(=O)(N[C@@H]1CCCN(Cc2cccc(OCCO)c2)C1)c1cc(C(F)(F)F)ccc1Cl	x	n	x
CC(C)(C)n1c(O)c(/C=C2/C=c3ccccc3=N2)c(=O)[nH]c1=O	x	n	x
COc1ccc(C(=O)CSc2n[nH]c(-c3ccc(C)cc3)n2)cc1	x	x	n
C[C@H](CO)N1C[C@H](C)[C@H](CN(C)Cc2ccccc2)Oc2ccc(NC(=O)Cc3cn(C)c4ccccc34)cc2CC1=O	x	n	n
C[C@@H]1CN([C@@H](C)CO)C(=O)Cc2cc(NC(=O)Nc3ccccc3)ccc2O[C@@H]1CN(C)S(=O)(=O)c1ccccc1	x	n	n
C[C@H](CO)N1C[C@H](C)[C@H](CN(C)Cc2ccc(Cl)c(Cl)c2)Oc2c(NC(=O)c3nc4ccccc4s3)cccc2C1=O	n	n	104.3
COc1ccc(CC(=O)NCc2cc(C)oc2C(F)(F)F)cc1OC	x	n	x
C[C@@H]1CN([C@@H](C)CO)C(=O)Cc2cc(N(C)C)ccc2O[C@@H]1CN(C)Cc1ccc(Cl)c(Cl)c1	n	n	127
O=C(CS(=O)(=O)Nc1cccc(C(F)(F)F)c1)Nc1cccc(C(F)(F)F)c1	x	n	x
C[C@@H]1CN([C@@H](C)CO)C(=O)c2cc(NC(=O)Nc3ccc(C(F)(F)F)cc3)ccc2O[C@@H]1CN(C)CC1CCCCC1	n	n	118
